From PubChem BioAssay (NCI)
Values joined by “and” are separate entries in the source; they are usually repeats but may differ in a detail not shown here. Equal entries are not always repeated. The panel holds about 83,000 compounds, 20% with a hit somewhere; the sample as a whole holds those more often.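 Single-concentration screen, 48 h exposure, 96-well plates. Endpoint: percent growth. Below 10 = active.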 Active and inactive are the calls of the source.

Tests used:
Assay in all cases: NCI-60 one-dose screen, 48 h (100 = growth as untreated, 0 = no growth, -100 = all killed)
SR leukemia = tested on: SR leukemia
RPMI-8226 leukemia = conditions: 10 µM unless noted
OVCAR-8 ovarian = tested on: OVCAR-8 ovarian
OVCAR-5 ovarian = conditions: 10 µM unless noted
OVCAR-4 ovarian = tested on: OVCAR-4 ovarian
SK-OV-3 ovarian = tested on: SK-OV-3 ovarian
IGROV1 ovarian = tested on: IGROV1 ovarian
OVCAR-3 ovarian = tested on: OVCAR-3 ovarian
HS 578T breast = tested on: HS 578T breast
NCI/ADR-RES ovarian = conditions: 10 µM unless noted

Which growth (SR leukemia; 10 µM unless noted) does the source give for `CN(C)c1ccc(/C=C(\C#N)c2ccccc2)cc1` here?
The growth was -18.5% (active) and 14.1% (inactive) and 8.15% (active).

What about the growth (RPMI-8226 leukemia) of the same compound?
The growth was -23% (active) and 37.2% (inactive) and 10.1% (inactive).

And the growth (OVCAR-8 ovarian; 10 µM unless noted)?
The growth was 26.9% (inactive) and 43.7% (inactive) and 38% (inactive).

And the growth (OVCAR-5 ovarian)?
Its growth is 41.5% (inactive) and 62.4% (inactive) and 55.4% (inactive).

And the growth (OVCAR-4 ovarian; 10 µM unless noted)?
Its growth is 48.4% (inactive) and 61.8% (inactive) and 78.6% (inactive).

And the growth (SK-OV-3 ovarian; 10 µM unless noted)?
Its growth is 30.9% (inactive) and 32.4% (inactive) and 29.9% (inactive).

What about the growth (IGROV1 ovarian; 10 µM unless noted) of the same compound?
The growth was -39.9% (active) and 52.4% (inactive) and 43.5% (inactive).

What about the growth (OVCAR-3 ovarian; 10 µM unless noted) of the same compound?
Its growth is -57.9% (active) and 11.6% (inactive) and -12.2% (active).

And the growth (HS 578T breast; 10 µM unless noted)?
The growth was 28.3% (inactive) and 56.2% (inactive) and 28.9% (inactive).

And the growth (NCI/ADR-RES ovarian)?
The growth was -41.2% (active) and 13.3% (inactive) and 20.9% (inactive).

How did the growth (SR leukemia; 10 µM unless noted) turn out when `O=C1C2=C(C(=O)c3ccccc31)C(O)(S(=O)(=O)O)C(O)(S(=O)(=O)O)C1N=CC=CC21` (stereo not drawn) was run?
Its growth is 12.6% (inactive) and 61.2% (inactive).

What about the growth (RPMI-8226 leukemia) of the same compound?
Its growth is 22.9% (inactive) and 44.8% (inactive).

What about the growth (OVCAR-8 ovarian; 10 µM unless noted) of the same compound?
The growth was 24.3% (inactive) and 10.6% (inactive).

And the growth (OVCAR-5 ovarian)?
The growth was 51.9% (inactive).

What about the growth (OVCAR-4 ovarian; 10 µM unless noted) of the same compound?
Its growth is 28.7% (inactive) and 24.3% (inactive).

And the growth (SK-OV-3 ovarian; 10 µM unless noted)?
Its growth is 44.8% (inactive) and 20.9% (inactive).

And the growth (IGROV1 ovarian; 10 µM unless noted)?
Its growth is 33% (inactive) and -16.2% (active).

What about the growth (OVCAR-3 ovarian; 10 µM unless noted) of the same compound?
Its growth is 22.4% (inactive) and 3.66% (active).

What about the growth (HS 578T breast; 10 µM unless noted) of the same compound?
The growth was 13.3% (inactive).

With `CC(C)(C)c1cc(NC(=O)Cc2ccc(-c3cnc4cc(-c5cnn(CCN6CCOCC6)c5)ccc4n3)cc2)no1` as the compound, how does the growth (SR leukemia; 10 µM) read?
The growth was 9.16% (active).

And the growth (SR leukemia; 30 µM)?
The growth was 8.04% (active).

What about the growth (RPMI-8226 leukemia) of the same compound?
Its growth is 22.5% (inactive).

And the growth (OVCAR-8 ovarian; 10 µM)?
The growth was 18.6% (inactive).

What about the growth (OVCAR-8 ovarian; 30 µM) of the same compound?
Its growth is 26.1% (inactive).

What about the growth (OVCAR-4 ovarian; 10 µM) of the same compound?
Its growth is 10.1% (inactive).

What about the growth (OVCAR-4 ovarian; 30 µM) of the same compound?
Its growth is 22.9% (inactive).

What about the growth (SK-OV-3 ovarian; 10 µM) of the same compound?
The growth was -14.1% (active).

What about the growth (SK-OV-3 ovarian; 30 µM) of the same compound?
The growth was 9.27% (active).

What about the growth (IGROV1 ovarian; 10 µM) of the same compound?
The growth was -7.95% (active).

And the growth (IGROV1 ovarian; 30 µM)?
The growth was -9.55% (active).

And the growth (OVCAR-3 ovarian; 10 µM)?
The growth was 28.4% (inactive).

And the growth (OVCAR-3 ovarian; 30 µM)?
Its growth is 22% (inactive).

What about the growth (HS 578T breast; 10 µM) of the same compound?
The growth was -5.25% (active).

And the growth (HS 578T breast; 30 µM)?
Its growth is 3.43% (active).

What does the source list for `COc1cc2nc(N3CCN(C(=O)C4COc5ccccc5O4)CC3)nc(N)c2cc1OC` (stereo not drawn)?
growth (SR leukemia; 10 µM unless noted): 70.4% (inactive) and 83.6% (inactive); growth (RPMI-8226 leukemia): 100% (inactive) and 86.9% (inactive) and 102% (inactive); growth (OVCAR-8 ovarian; 10 µM unless noted): 91.7% (inactive) and 94.7% (inactive) and 101% (inactive); growth (OVCAR-5 ovarian): 127% (inactive) and 112% (inactive) and 96.7% (inactive); growth (OVCAR-4 ovarian; 10 µM unless noted): 92.4% (inactive) and 93.2% (inactive) and 98.9% (inactive); growth (SK-OV-3 ovarian; 10 µM unless noted): 114% (inactive) and 103% (inactive) and 105% (inactive); growth (IGROV1 ovarian; 10 µM unless noted): 93.4% (inactive) and 109% (inactive) and 95.6% (inactive); growth (OVCAR-3 ovarian; 10 µM unless noted): 107% (inactive) and 109% (inactive) and 103% (inactive); growth (HS 578T breast; 10 µM unless noted): 93.7% (inactive) and 118% (inactive)
